BoNT A protease – BoNT/A light chain protease inhibitors, primary screen, biochemical, flow cytometry, MLPCN library; Botulinum neurotoxin type A light chain protease (Clostridium botulinum A str. ATCC 3502); inhibition, % at 10 µM; multiplex microsphere protease substrate cleavage; 360,000 tested, 0.17% active; further: plate controls were buffer without enzyme for full effect and enzyme alone for no effect
BoNT F protease – BoNT/F light chain protease inhibitors, primary screen, biochemical, flow cytometry, MLPCN library | Botulinum neurotoxin type F light chain protease (Clostridium botulinum) | Multiplex microsphere protease cleavage assay | inhibition, % at 10 µM | 360,000 tested, 0.22% active; in the data active means inhibition above about 35%, passing the limit was not always enough; inconclusive means no clear call, values can overlap the other calls; further: plate controls were buffer without enzyme for full effect and enzyme alone for no effect
MazF activator – activators of E. coli MazEF toxin-antitoxin RNase, primary screen, biochemical, fluorescence, uHTS; Endoribonuclease toxin MazF (Escherichia coli (strain K12)), P0AE70; FAM/BHQ RNA-DNA oligo cleavage fluorescence, 5 h; activation, % at 20 µM; 350,000 tested, 0.32% active; AID 504720, 2011; in the data active means activation above about 50%
Target sequence (P0AE70 whole entry, looked up): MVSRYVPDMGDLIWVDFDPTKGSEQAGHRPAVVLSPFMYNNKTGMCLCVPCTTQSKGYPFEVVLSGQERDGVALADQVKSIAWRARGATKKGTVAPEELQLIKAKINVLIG
Autofluor counter – compound fluorescence in toxin protease inhibitor counterscreen | compound autofluorescence counterscreen, microsphere flow cytometry; active compounds read high | fluorescence intensity (no concentration beside the values) | 360,000 tested, 3.1% active; in the data active means fluorescence intensity above about 16000; inconclusive means no clear call, values can overlap the other calls
Anthrax LF prot – Bacillus anthracis LF protease inhibitors, primary screen, biochemical, multiplex microsphere, MLPCN library; Lethal factor (Bacillus anthracis), P15917; inhibition, % at 10 µM; 360,000 tested, 0.12% active; AID 588501, 2011; multiplex microsphere protease cleavage assay; further: plate controls were buffer without enzyme for full effect and enzyme alone for no effect
* = called active by the depositor; u = inconclusive; x = not tested or not shown. Sampled rows, rich in hits. Any-hit rate of the full collection: about 3.7%. Unless noted, no stated cut-off is given here; in the data, active means inhibition above about 30%; inconclusive means no clear call, values can overlap the other calls; inactive means below that.

SMILES	BoNT A protease	BoNT F protease	MazF activator	Autofluor counter	Anthrax LF prot
O=c1[nH]c2ccsc2c(=O)n1-c1ccc(F)c(Cl)c1	u	10	-23	17764*	-10
O=C1CCCN1c1ccc(N2CCCC2=O)cc1	x	x	-12	x	x
CC1CC(C)CN(CCCNC(=O)c2ccc(CNS(=O)(=O)c3ccc(F)cc3)cc2)C1 (stereo unspecified)	0	4	17	5714	0
O=C(NCCc1ccc(C(F)(F)F)cc1)C1CCC(=O)N(CCc2cccc(F)c2)C1 (stereo unspecified)	-1	-4	64*	6453	-3
O=C1C2CCC(C2)C1CN1CCOCC1 (stereo unspecified)	-1	0	4	4049	-6
COc1cc2c3nnc(-c4ccc(F)cc4)c-3cn(Cc3cccc(C)c3)c2cc1OC	1	-1	250*	6576	-1
COc1cccc(C(=O)Nc2ccc(NC(C)=O)cc2)c1	u	-1	6	22073*	-4
CCN1CCN(C(=O)c2ccccc2N(Cc2ccccc2)S(C)(=O)=O)CC1	2	1	0	21470*	0
Cc1nnc(SCCc2ccccc2)[nH]c1=O	u	8	-4	19226*	0
CCC(C)(C(=O)NC1CCCC1)N(C(=O)CNC(=O)c1ccccc1)c1c(C)n(C)n(-c2ccccc2)c1=O (stereo unspecified)	0	-3	1	4134	0
COc1ccc(C)cc1N(CC(=O)N1CCCCCC1)S(=O)(=O)c1ccccc1	2	13	3	3612	5
Cc1cccc(-n2c(/C=C/c3ccc([N+](=O)[O-])o3)nc3ccccc3c2=O)c1	16	5	90*	10243	11
COc1ccccc1N1CCN(C(=O)C2C3C=CC4(CN(Cc5ccccc5Cl)C(=O)C24)O3)CC1 (stereo unspecified)	0	-1	8	20591*	0
O=C1c2[nH]nc(-c3ccccc3O)c2C(c2cccc(Cl)c2)N1CC1CCCO1 (stereo unspecified)	2	3	1	22113*	1
O=C(O)CCN1C(=O)/C(=C\c2ccc(-c3nc4ccccc4s3)o2)SC1=S	47*	11	-10	2421	40*
Cc1oc(-c2cc(Cl)cc(Cl)c2)cc1C(=O)NCCc1ccccc1	-1	-1	-8	1974	-3
CCc1cc2ccc(C)cc2nc1SCC(=O)NC1CCCC1	0	-2	-18	3447	-5
CCOC(=O)c1c(C)c(C(=O)NC2CCCCCC2)c(C)n1C	u	5	3	21622*	3
CC12CCC(C(=O)Nc3ccc4c(c3)OCCO4)(OC1=O)C2(C)C (stereo unspecified)	-2	-3	-4	23818*	1
COc1ccc(OC)c(NC(=O)CCC(=O)Oc2ccc(C)cc2)c1	-2	u	7	3737	-13
Cc1ncoc1C(=O)Nc1cccc(Cl)c1	-1	-3	6	16565*	0
CCOc1ccc(-n2c(SCc3nc(-c4ccc(C)cc4)no3)nnc2-c2ccncc2)cc1	24	25	3	10666	-12
CC(C(=O)Nc1ccc(Br)cc1C(=O)c1ccccc1)N1CCCCC1 (stereo unspecified)	6	8	-6	19761*	-5
Cc1onc(-c2ccccc2Cl)c1C(=O)N1CCC(Cc2ccccc2)CC1	2	5	2	4603	-1
CCn1c(=O)cc(SCC(=O)N2CCCCC2)c2ccccc21	3	32	-8	10228	-4
SMILES	BoNT A protease	BoNT F protease	MazF activator	Autofluor counter	Anthrax LF prot
O=C(CNC(=O)c1ccc(Br)o1)NCC1CCCCC1	4	-2	7	6200	-1
Cc1cc(C)c2nc(-c3ccccn3)cc(C(=O)N3CCCC3)c2c1	0	-7	-9	5370	1
O=C(CSC1=NCCS1)Nc1ccc(S(=O)(=O)N2CCCCCC2)cc1	1	1	-6	23340*	-1
COC(=O)c1ccc(C(=O)OC)c(NS(C)(=O)=O)c1	1	0	-7	23033*	-2
COc1ccc(OC)c(C(=O)c2nc3c(n2O)CCCCC3)c1	-2	-6	-7	23230*	-2
CCCCn1c(NC(=O)c2ccc(Br)o2)c(C(=O)OCC)c2nc3ccccc3nc21	13	0	80*	2499	3
COc1ccc(-c2cc(=O)oc3c(C)c(OC(C)C(C)=O)ccc23)cc1 (stereo unspecified)	-10	-17	1	14140	-12
Cc1ccc(N(CC(O)Cn2c3ccccc3c3ccccc32)S(C)(=O)=O)cc1 (stereo unspecified)	0	-4	1	7849	-4
